# Laboratory results as given in the supplement of paper PMC4466140.
# B1: unnamed (peptide)
# chain: NSMRPPLLIPAATTK
# B2: unnamed (peptide)
# chain: SSAAPPPPPRRATPE
# Target: AgAbp1
# Test: SPOT peptide array binding signal intensity (averaged, normalized) (arbitrary units (background-subtracted, floor 0; scale differs between SH3 domains)); higher = stronger binding of the SH3 domain to the peptide
# How it was run: (§1)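 Spot intensities were captured after detection with anti-GST antibody, an HRP-linked anti-mouse secondary and luminol, and quantified with Genespotter. The probes were GST-fused SH3 domains from four yeast species, produced in E. coli BL21(DE3), purified on glutathione Sepharose and incubated at 10 μg/ml overnight at 4°C on cellulose-bound synthetic 15-mer peptides with cysteines replaced by serines. Binding signal is the normalized, background-subtracted spot intensity averaged over replicates, and its arbitrary units differ between domains.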
row,Binder,SPOT peptide array binding signal intensity
1,B1,0.5
2,B2,0.5

# Target: AgBbc1
# Test: as above
# How it was run: as §1
row,Binder,SPOT peptide array binding signal intensity
1,B1,13.5
2,B2,602

# Target: AgBem1-D1
# Test: as above
# How it was run: as §1
row,Binder,SPOT peptide array binding signal intensity
1,B1,450
2,B2,≤ 0

# Target: AgBzz1-D1
# Test: as above
# How it was run: as §1
row,Binder,SPOT peptide array binding signal intensity
1,B1,19
2,B2,122

# Target: AgBzz1-D2
# Test: as above
# How it was run: as §1
row,Binder,SPOT peptide array binding signal intensity
1,B1,16.5
2,B2,18

# Target: AgCyk3
# Test: as above
# How it was run: as §1
row,Binder,SPOT peptide array binding signal intensity
1,B1,1
2,B2,≤ 0

# Target: AgFus1
# Test: as above
# How it was run: as §1
row,Binder,SPOT peptide array binding signal intensity
1,B1,384
2,B2,4

# Target: AgHof1
# Test: as above
# How it was run: as §1
row,Binder,SPOT peptide array binding signal intensity
1,B1,20.5
2,B2,0.5

# Target: AgHse1
# Test: as above
# How it was run: as §1
row,Binder,SPOT peptide array binding signal intensity
1,B1,210
2,B2,11

# Target: AgLsb1
# Test: as above
# How it was run: as §1
row,Binder,SPOT peptide array binding signal intensity
1,B1,128
2,B2,355

# Target: AgLsb4
# Test: as above
# How it was run: as §1
row,Binder,SPOT peptide array binding signal intensity
1,B1,12
2,B2,1120

# Target: AgMyo5
# Test: as above
# How it was run: as §1
row,Binder,SPOT peptide array binding signal intensity
1,B1,15
2,B2,8

# Target: AgNbp2
# Test: as above
# How it was run: as §1
row,Binder,SPOT peptide array binding signal intensity
1,B1,114
2,B2,0.5

# Target: AgRvs167
# Test: as above
# How it was run: as §1
row,Binder,SPOT peptide array binding signal intensity
1,B1,2.33
2,B2,446

# Target: AgSho1
# Test: as above
# How it was run: as §1
row,Binder,SPOT peptide array binding signal intensity
1,B1,390
2,B2,3

# Target: AgSla1-D1-D2
# Test: as above
# How it was run: as §1
row,Binder,SPOT peptide array binding signal intensity
1,B1,4
2,B2,1

# Target: AgSla1-D3
# Test: as above
# How it was run: as §1
row,Binder,SPOT peptide array binding signal intensity
1,B1,1.75
2,B2,12

# Target: CaAbp1-D1
# Test: as above
# How it was run: as §1
row,Binder,SPOT peptide array binding signal intensity
1,B1,63.5
2,B2,28.5

# Target: CaAbp1-D2
# Test: as above
# How it was run: as §1
row,Binder,SPOT peptide array binding signal intensity
1,B1,121
2,B2,23

# Target: CaBbc1
# Test: as above
# How it was run: as §1
row,Binder,SPOT peptide array binding signal intensity
1,B1,47.2
2,B2,268

# Target: CaBem1-D1
# Test: as above
# How it was run: as §1
row,Binder,SPOT peptide array binding signal intensity
1,B1,378
2,B2,≤ 0

# Target: CaBzz1-D1
# Test: as above
# How it was run: as §1
row,Binder,SPOT peptide array binding signal intensity
1,B1,190
2,B2,1350

# Target: CaBzz1-D2
# Test: as above
# How it was run: as §1
row,Binder,SPOT peptide array binding signal intensity
1,B1,111
2,B2,293

# Target: CaCyk3
# Test: as above
# How it was run: as §1
row,Binder,SPOT peptide array binding signal intensity
1,B1,5.5
2,B2,≤ 0

# Target: CaFus1
# Test: as above
# How it was run: as §1
row,Binder,SPOT peptide array binding signal intensity
1,B1,1550
2,B2,134

# Target: CaHof1
# Test: as above
# How it was run: as §1
row,Binder,SPOT peptide array binding signal intensity
1,B1,0.5
2,B2,31

# Target: CaHse1
# Test: as above
# How it was run: as §1
row,Binder,SPOT peptide array binding signal intensity
1,B1,103
2,B2,6

# Target: CaLsb1
# Test: as above
# How it was run: as §1
row,Binder,SPOT peptide array binding signal intensity
1,B1,13.2
2,B2,0.5

# Target: CaLsb4
# Test: as above
# How it was run: as §1
row,Binder,SPOT peptide array binding signal intensity
1,B1,516
2,B2,3810

# Target: CaMyo5
# Test: as above
# How it was run: as §1
row,Binder,SPOT peptide array binding signal intensity
1,B1,133
2,B2,0.5

# Target: CaNbp2
# Test: as above
# How it was run: as §1
row,Binder,SPOT peptide array binding signal intensity
1,B1,291
2,B2,1

# Target: CaRvs167
# Test: as above
# How it was run: as §1
row,Binder,SPOT peptide array binding signal intensity
1,B1,83.8
2,B2,349

# Target: CaRvs167-3
# Test: as above
# How it was run: as §1
row,Binder,SPOT peptide array binding signal intensity
1,B1,3.75
2,B2,0.5

# Target: CaSho1
# Test: as above
# How it was run: as §1
row,Binder,SPOT peptide array binding signal intensity
1,B1,1320
2,B2,≤ 0

# Target: CaSla1-D1-D2
# Test: as above
# How it was run: as §1
row,Binder,SPOT peptide array binding signal intensity
1,B1,244
2,B2,1870

# Target: CaSla1-D3
# Test: as above
# How it was run: as §1
row,Binder,SPOT peptide array binding signal intensity
1,B1,317
2,B2,0.25

# Target: ScAbp1
# Test: as above
# How it was run: as §1
row,Binder,SPOT peptide array binding signal intensity
1,B1,4
2,B2,3

# Target: ScBbc1
# Test: as above
# How it was run: as §1
row,Binder,SPOT peptide array binding signal intensity
1,B1,1.5
2,B2,0.5

# Target: ScBem1-D1
# Test: as above
# How it was run: as §1
row,Binder,SPOT peptide array binding signal intensity
1,B1,≤ 0
2,B2,≤ 0

# Target: ScBzz1-D1
# Test: as above
# How it was run: as §1
row,Binder,SPOT peptide array binding signal intensity
1,B1,7.5
2,B2,24

# Target: ScBzz1-D2
# Test: as above
# How it was run: as §1
row,Binder,SPOT peptide array binding signal intensity
1,B1,19.5
2,B2,5

# Target: ScCyk3
# Test: as above
# How it was run: as §1
row,Binder,SPOT peptide array binding signal intensity
1,B1,6
2,B2,1

# Target: ScFus1
# Test: as above
# How it was run: as §1
row,Binder,SPOT peptide array binding signal intensity
1,B1,508
2,B2,≤ 0

# Target: ScHof1
# Test: as above
# How it was run: as §1
row,Binder,SPOT peptide array binding signal intensity
1,B1,≤ 0
2,B2,7

# Target: ScHse1
# Test: as above
# How it was run: as §1
row,Binder,SPOT peptide array binding signal intensity
1,B1,160
2,B2,≤ 0

# Target: ScLsb1
# Test: as above
# How it was run: as §1
row,Binder,SPOT peptide array binding signal intensity
1,B1,232
2,B2,315

# Target: ScLsb2
# Test: as above
# How it was run: as §1
row,Binder,SPOT peptide array binding signal intensity
1,B1,1
2,B2,49.5

# Target: ScLsb3
# Test: as above
# How it was run: as §1
row,Binder,SPOT peptide array binding signal intensity
1,B1,303
2,B2,3110

# Target: ScLsb4
# Test: as above
# How it was run: as §1
row,Binder,SPOT peptide array binding signal intensity
1,B1,208
2,B2,711

# Target: ScMyo3
# Test: as above
# How it was run: as §1
row,Binder,SPOT peptide array binding signal intensity
1,B1,47.5
2,B2,124

# Target: ScMyo5
# Test: as above
# How it was run: as §1
row,Binder,SPOT peptide array binding signal intensity
1,B1,8.5
2,B2,83.8

# Target: ScNbp2
# Test: as above
# How it was run: as §1
row,Binder,SPOT peptide array binding signal intensity
1,B1,150
2,B2,36

# Target: ScPex13
# Test: as above
# How it was run: as §1
row,Binder,SPOT peptide array binding signal intensity
1,B1,222
2,B2,300

# Target: ScRvs167
# Test: as above
# How it was run: as §1
row,Binder,SPOT peptide array binding signal intensity
1,B1,53.7
2,B2,1890

# Target: ScSho1
# Test: as above
# How it was run: as §1
row,Binder,SPOT peptide array binding signal intensity
1,B1,562
2,B2,3

# Target: ScSla1-D1-D2
# Test: as above
# How it was run: as §1
row,Binder,SPOT peptide array binding signal intensity
1,B1,266
2,B2,1390

# Target: ScSla1-D3
# Test: as above
# How it was run: as §1
row,Binder,SPOT peptide array binding signal intensity
1,B1,430
2,B2,≤ 0

# Target: SpAbp1-D1
# Test: as above
# How it was run: as §1
row,Binder,SPOT peptide array binding signal intensity
1,B1,27
2,B2,160

# Target: SpBbc1
# Test: as above
# How it was run: as §1
row,Binder,SPOT peptide array binding signal intensity
1,B1,2.75
2,B2,≤ 0

# Target: SpBzz1-D1
# Test: as above
# How it was run: as §1
row,Binder,SPOT peptide array binding signal intensity
1,B1,273
2,B2,757

# Target: SpBzz1-D2
# Test: as above
# How it was run: as §1
row,Binder,SPOT peptide array binding signal intensity
1,B2,142

# Target: SpCyk3
# Test: as above
# How it was run: as §1
row,Binder,SPOT peptide array binding signal intensity
1,B2,2.5

# Target: SpHof1
# Test: as above
# How it was run: as §1
row,Binder,SPOT peptide array binding signal intensity
1,B2,10.2

# Target: SpHof1-2
# Test: as above
# How it was run: as §1
row,Binder,SPOT peptide array binding signal intensity
1,B2,33.5

# Target: SpHof1-3
# Test: as above
# How it was run: as §1
row,Binder,SPOT peptide array binding signal intensity
1,B2,366

# Target: SpHse1
# Test: as above
# How it was run: as §1
row,Binder,SPOT peptide array binding signal intensity
1,B2,10.5

# Target: SpLsb1
# Test: as above
# How it was run: as §1
row,Binder,SPOT peptide array binding signal intensity
1,B2,101

# Target: SpLsb4
# Test: as above
# How it was run: as §1
row,Binder,SPOT peptide array binding signal intensity
1,B2,2800

# Target: SpMyo1
# Test: as above
# How it was run: as §1
row,Binder,SPOT peptide array binding signal intensity
1,B2,876

# Target: SpNbp2
# Test: as above
# How it was run: as §1
row,Binder,SPOT peptide array binding signal intensity
1,B2,≤ 0

# Target: SpPex13
# Test: as above
# How it was run: as §1
row,Binder,SPOT peptide array binding signal intensity
1,B2,≤ 0

# Target: SpRvs167
# Test: as above
# How it was run: as §1
row,Binder,SPOT peptide array binding signal intensity
1,B2,1860

# Target: SpSla1-D1-D2
# Test: as above
# How it was run: as §1
row,Binder,SPOT peptide array binding signal intensity
1,B2,62

# Target: SpSla1-D3
# Test: as above
# How it was run: as §1
row,Binder,SPOT peptide array binding signal intensity
1,B2,0.5
